From the supplement of paper PMC4840960 come the findings set out here.

The subject of assay [1] is E18 rat cortical neuron-glia co-culture. The experiment in a line: fiber score / MBP score (myelination specific beyond OL differentiation) (ratio); higher = more myelination-specific MBP alignment. To be noted: treatment time: 8 days (DIV5-DIV13). Put shortly: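 Reported values are fiber score (continuous MBP fiber length per Olig2+ nucleus) divided by MBP score (thresholded MBP area × intensity per Olig2+ nucleus). They come from primary E18 rat cortical co-cultures treated with library compounds at 1 or 5 µM in myelination medium from DIV5 to DIV13, then fixed in 4 % paraformaldehyde, immunostained for MBP and Olig2 with DAPI, and analysed over four 10X fields per well in duplicate wells.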

Assay [2] has the same test system. Put plainly: myelination (MBP fiber length per Olig2+ nucleus), % of 1 µM DAPT response (DMSO = 0) (% of DAPT); higher = more myelination, active = 50 or more. The following applies: treatment time: 8 days (DIV5-DIV13). Put shortly:
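Rat cortical co-cultures from E18 tissue were dissociated with papain and plated at 20,000 cells/well on 96-well plates coated with poly-d-lysine/laminin. From DIV5 to DIV13, library compounds were added at 1 or 5 µM in myelination medium. After fixation in 4 % paraformaldehyde, cultures were immunostained for MBP and Olig2 and counterstained with DAPI, and four 10X fields were analysed in each of duplicate wells. The myelination value is the length of continuous straight MBP fibers per Olig2+ nucleus, normalised so that 0.1 % DMSO is 0 and a 1 µM positive control is 100.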

Molecules are shown by their SMILES. ± gives the standard deviation of the averaged measurements.

Turning to `CCOC(=O)c1ncn2c1CN(C)C(=O)c1cc(F)ccc1-2` [Flumazenil], the “fiber score / MBP score” value was 0.859 in assay [1] (1 µM) and 0.835 in assay [1] (5 µM). The myelination is -6.81 (inactive) in assay [2] (1 µM) and -19.8 (inactive) in assay [2] (5 µM).

In the case of `COc1ccc(CN2CCN(C(c3ccc(F)cc3)c3ccc(F)cc3)CC2)c(OC)c1OC` [Lomerizine], the results for the “fiber score / MBP score” value in assay [1] (1 µM) and in assay [1] (5 µM) were 1.05 and 0.643, respectively. In addition, the myelination in assay [2] (1 µM) was 14.1 (inactive); in assay [2] (5 µM), -23.5 (inactive).

As to `C[C@@H]1C[C@H]2[C@@H]3CCC4=CC(=O)C=C[C@]4(C)[C@@]3(F)[C@@H](O)C[C@]2(C)[C@@]1(O)C(=O)CO` [Dexamethazone], the “fiber score / MBP score” value in assay [1] (1 µM) turned out to be 0.866; in assay [1] (5 µM), 0.845. The myelination in assay [2] (1 µM) is -1.63 (inactive); in assay [2] (5 µM), -0.917 (inactive).

With `NC(Cc1cc(I)c(Oc2cc(I)c(O)c(I)c2)c(I)c1)C(=O)O` (configuration not stated) [Thyroxine], the “fiber score / MBP score” value worked out at 0.768 in assay [1] (1 µM) and 1.19 in assay [1] (5 µM). The myelination is -4.45 (inactive) in assay [2] (1 µM) and 32 (inactive) in assay [2] (5 µM).

In the case of `S=c1[nH]cnc2nc[nH]c12` [Mercaptopurine], the figures for the “fiber score / MBP score” value in assay [1] (1 µM) and in assay [1] (5 µM) were 0.858 and 0.41, respectively. Further, the myelination in assay [2] (1 µM) is -32.7 (inactive); in assay [2] (5 µM) it was -50.2 (inactive).

As for `Cc1cccc(Nc2ccncc2S(=O)(=O)NC(=O)NC(C)C)c1` [Torsemide], the “fiber score / MBP score” value in assay [1] (1 µM) amounted to 0.837; in assay [1] (5 µM) it was 0.949. The values for the myelination in assay [2] (1 µM) and in assay [2] (5 µM) were -11.6 (inactive) and -4.35 (inactive), respectively.

Consider `CC1(C)S[C@@H]2[C@H](NC(=O)COc3ccccc3)C(=O)N2[C@H]1C(=O)O` [Penicillin V], for which the “fiber score / MBP score” value was 0.881 in assay [1] (1 µM) and 0.734 in assay [1] (5 µM). For the same compound, the myelination was -3.1 (inactive) in assay [2] (1 µM) and -3.83 (inactive) in assay [2] (5 µM).

As to `NCc1ccc(S(N)(=O)=O)cc1` [Mafenide], the “fiber score / MBP score” value in assay [1] (1 µM) stood at 1.07; in assay [1] (5 µM), 0.912. Also, the myelination is 6.37 (inactive) in assay [2] (1 µM) and 3.49 (inactive) in assay [2] (5 µM).

Turning to `O=C1c2c(O)cc(O)cc2OC(c2ccc(O)c(O)c2)C1O` (configuration not stated) [Taxifolin], the figures for the “fiber score / MBP score” value in assay [1] (1 µM) and in assay [1] (5 µM) were 0.697 and 0.943, respectively. The figures for the myelination in assay [2] (1 µM) and in assay [2] (5 µM) were -33.2 (inactive) and -8.22 (inactive), respectively.

Take `CC1Cc2ccccc2N1NC(=O)c1ccc(Cl)c(S(N)(=O)=O)c1` (configuration not stated) [Indapamide]: the “fiber score / MBP score” value in assay [1] (1 µM) was 0.911; in assay [1] (5 µM), 1.31. Moreover, the myelination in assay [2] (1 µM) was -4.93 (inactive); in assay [2] (5 µM) it was 6.67 (inactive).

For `C#C[C@]1(O)CC[C@H]2[C@@H]3CCC4=CC(=O)CC[C@@H]4[C@H]3CC[C@@]21CC` [Levonorgestrel], the figures for the “fiber score / MBP score” value in assay [1] (1 µM) and in assay [1] (5 µM) were 0.998 and 1.12, respectively. For the same compound, the myelination was -13.4 (inactive) in assay [2] (1 µM) and 0.485 (inactive) in assay [2] (5 µM).

Turning to `CN(C)CC/C=C1/c2ccccc2COc2ccc(CC(=O)O)cc21` [Olopatadine], the “fiber score / MBP score” value in assay [1] (1 µM) was determined as 0.791; in assay [1] (5 µM), 0.936. Besides, the myelination in assay [2] (1 µM) is -7.93 (inactive); in assay [2] (5 µM), -5.94 (inactive).

For `CN(C)CCC(c1ccc(Cl)cc1)c1ccccn1` (configuration not stated) [Chlorpheniramine], the “fiber score / MBP score” value turned out to be 0.721 ± 0.13 in assay [1] (1 µM) and 0.471 ± 0.094 in assay [1] (5 µM). The myelination in assay [2] (1 µM) was -9.68 (inactive); in assay [2] (5 µM), -17.7 (inactive).

For `COc1c(N2C[C@@H]3CCCN[C@@H]3C2)c(F)cc2c(=O)c(C(=O)O)cn(C3CC3)c12` [Moxifloxacin], the results for the “fiber score / MBP score” value in assay [1] (1 µM) and in assay [1] (5 µM) were 0.766 and 0.689, respectively. The myelination in assay [2] (1 µM) was -12.3 (inactive); in assay [2] (5 µM), -17.6 (inactive).

For `CC[C@H](C)C(=O)O[C@H]1C[C@H](O)C=C2C=C[C@H](C)[C@H](CC[C@@H](O)C[C@@H](O)CC(=O)O)[C@H]21` [Pravastatin], the “fiber score / MBP score” value was 0.899 in assay [1] (1 µM) and 0.809 in assay [1] (5 µM). For the same compound, the myelination is 2.73 (inactive) in assay [2] (1 µM) and -17.4 (inactive) in assay [2] (5 µM).

As for `O=C(c1ccc(OCCN2CCCCC2)cc1)c1c(-c2ccc(O)cc2)sc2cc(O)ccc12` [Raloxifene], the entries for the “fiber score / MBP score” value in assay [1] (1 µM) and in assay [1] (5 µM) were 0.211 and 0.788, respectively. The values for the myelination in assay [2] (1 µM) and in assay [2] (5 µM) were -12.3 (inactive) and 13.4 (inactive), respectively.

`CCOc1ccc2ccccc2c1C(=O)N[C@@H]1C(=O)N2[C@@H]1SC(C)(C)[C@@H]2C(=O)O` [Nafcillin]: the “fiber score / MBP score” value in assay [1] (1 µM) worked out at 1.25; in assay [1] (5 µM), 0.777. Moreover, the myelination in assay [2] (1 µM) was 4.05 (inactive); in assay [2] (5 µM), -9.33 (inactive).

On to `C[C@H]1O[C@H](O[C@H]2[C@H](O)[C@@H](O)[C@@H](O[C@H]3[C@H](O)[C@@H](O)C(O)O[C@@H]3CO)O[C@@H]2CO)[C@H](O)[C@@H](O)[C@@H]1N[C@H]1C=C(CO)[C@@H](O)[C@H](O)[C@H]1O` (some centres not stated) [Acarbose], for which the results for the “fiber score / MBP score” value in assay [1] (1 µM) and in assay [1] (5 µM) were 0.856 and 0.99, respectively. In addition, the myelination was -11.8 (inactive) in assay [2] (1 µM) and -6.72 (inactive) in assay [2] (5 µM).

Consider `O=C1CN(/N=C/c2ccc([N+](=O)[O-])o2)C(=O)N1` [Nitrofurantoin], for which the “fiber score / MBP score” value turned out to be 0.819 in assay [1] (1 µM) and 1.79 in assay [1] (5 µM). For the same compound, the figures for the myelination in assay [2] (1 µM) and in assay [2] (5 µM) were -1.03 (inactive) and 44 (inactive), respectively.

With `NS(=O)(=O)c1cc2c(cc1Cl)N=CNS2(=O)=O` [Chlorothiazide], the “fiber score / MBP score” value in assay [1] (1 µM) was found to be 1.05; in assay [1] (5 µM), 0.841. The myelination in assay [2] (1 µM) was 3.67 (inactive); in assay [2] (5 µM), 6.93 (inactive).

For `C[C@@H]1C[C@H]2[C@@H]3C[C@H](F)C4=CC(=O)C=C[C@]4(C)[C@@]3(F)[C@@H](O)C[C@]2(C)[C@@]1(O)C(=O)SCF` [Fluticasone], the “fiber score / MBP score” value was found to be 0.729 in assay [1] (1 µM) and 0.694 in assay [1] (5 µM). Moreover, the myelination was -47.4 (inactive) in assay [2] (1 µM) and -24.8 (inactive) in assay [2] (5 µM).

Take `COc1ccc2[nH]c([S+]([O-])Cc3ncc(C)c(OC)c3C)nc2c1` (configuration not stated) [Omeprazole]: the “fiber score / MBP score” value in assay [1] (1 µM) is 0.656; in assay [1] (5 µM), 0.73. For the same compound, the values for the myelination in assay [2] (1 µM) and in assay [2] (5 µM) were -8.06 (inactive) and -4.44 (inactive), respectively.

On to `CCC(=O)NS(=O)(=O)c1ccc(-c2c(-c3ccccc3)noc2C)cc1` [Parecoxib], for which the figures for the “fiber score / MBP score” value in assay [1] (1 µM) and in assay [1] (5 µM) were 0.57 and 1.01, respectively. Also, the values for the myelination in assay [2] (1 µM) and in assay [2] (5 µM) were -22.9 (inactive) and 1.22 (inactive), respectively.
